# Source: PubChem BioAssay (Tox21)
# Results filed as inconclusive are left out. Unmarked numbers belong to inactive results. Calls come from the whole dose curve; as a rule, active = well fitted inhibition curve with a large enough effect in the signal ratio in the repeat runs (not every such curve was filed as active); inconclusive = weak or mixed curves, or effect the other way; inactive = no such curve, though single readings can be large or run the other way; the % refers to the signal ratio.
# Target: Peroxisome proliferator-activated receptor delta (Homo sapiens) (UniProt Q03181)
# Test: qHTS assay to identify small molecule antagonists of the peroxisome proliferator-activated receptor delta (PPARd) signaling pathway (AID 743215);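 note: cells stimulated with agonist L165041 at 300 nM final during compound exposure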
# Settings: HEK293H PPARd-UAS-bla, beta-lactamase FRET ratio, antagonist, 17 h; series mostly up to 62 µM; ratio activity, negative = inhibition: at the top concentration
# Procedure, shortened: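 Plated HEK293H PPARd-bla cells rested 5 h at 37 C and 5% CO2. Compound, then agonist L165041 at 300 nM final, was added; 17 h at 37 C followed. Substrate loading, 2 h room temperature, fluorescence measured.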
# % is set by controls: 0 for no effect and ±100 for the full control effect.
# Peroxisome proliferator-activated receptor delta (Homo sapiens), sequence (Q03181 whole entry, looked up): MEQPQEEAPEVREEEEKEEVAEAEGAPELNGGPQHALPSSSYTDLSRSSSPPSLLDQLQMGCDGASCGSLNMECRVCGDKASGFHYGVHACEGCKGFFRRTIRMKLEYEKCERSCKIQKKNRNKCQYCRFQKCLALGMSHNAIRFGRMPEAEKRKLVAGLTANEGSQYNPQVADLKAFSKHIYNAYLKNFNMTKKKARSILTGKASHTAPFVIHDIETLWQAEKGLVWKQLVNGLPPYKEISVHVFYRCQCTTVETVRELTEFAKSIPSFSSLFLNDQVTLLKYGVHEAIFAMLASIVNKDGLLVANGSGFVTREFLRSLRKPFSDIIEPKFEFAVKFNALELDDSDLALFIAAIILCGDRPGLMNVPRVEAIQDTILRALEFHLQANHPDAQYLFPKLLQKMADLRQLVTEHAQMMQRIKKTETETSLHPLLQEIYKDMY
row,Structure (SMILES),"ratio activity, negative = inhibition"
1,CC1CC(CC2CCC(N)C(C)C2)CCC1N (stereo not drawn),-7.52% [at 80.4 µM]
2,CC(C)(CCl)C(=O)Cl,1.23%
3,CC(O)(CS(=O)(=O)c1ccc(F)cc1)C(=O)Nc1ccc(C#N)c(C(F)(F)F)c1 (stereo not drawn),-11.6%
4,CCC(Cl)CCl (stereo not drawn),9.49% [at 80.4 µM]
5,C[C@H]1CNCCc2ccc(Cl)cc21,-1.98%
6,Cc1c(F)c(F)c(COC(=O)C2C(/C=C(\Cl)C(F)(F)F)C2(C)C)c(F)c1F (stereo not drawn),-7.93%
7,CO[C@@H]1[C@H](OC(=O)NC(=O)CCl)CC[C@]2(CO2)[C@H]1[C@@]1(C)O[C@@H]1CC=C(C)C,-0.728% [at 28.9 µM]

# Target: Bile acid receptor (Homo sapiens) (UniProt Q96RI1)
# Test: qHTS assay to identify small molecule antagonists of the farnesoid-X-receptor (FXR) signaling pathway (AID 743217)
# Settings: HEK293T FXR-UAS-bla, beta-lactamase ratio, CDCA-stimulated, 16 h; series mostly up to 62.6 µM; activity change, negative = inhibition: at the top concentration
# Procedure, shortened: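 Screen of the Tox21 10K library in quantitative HTS format using FXR-UAS-bla HEK 293T reporter cells. Agonist chenodeoxycholic acid, 50 uM final, added with compounds; 16 h incubation at 37 °C; beta-lactamase FRET fluorescence measured.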
# Bile acid receptor (Homo sapiens), sequence (Q96RI1 whole entry, looked up): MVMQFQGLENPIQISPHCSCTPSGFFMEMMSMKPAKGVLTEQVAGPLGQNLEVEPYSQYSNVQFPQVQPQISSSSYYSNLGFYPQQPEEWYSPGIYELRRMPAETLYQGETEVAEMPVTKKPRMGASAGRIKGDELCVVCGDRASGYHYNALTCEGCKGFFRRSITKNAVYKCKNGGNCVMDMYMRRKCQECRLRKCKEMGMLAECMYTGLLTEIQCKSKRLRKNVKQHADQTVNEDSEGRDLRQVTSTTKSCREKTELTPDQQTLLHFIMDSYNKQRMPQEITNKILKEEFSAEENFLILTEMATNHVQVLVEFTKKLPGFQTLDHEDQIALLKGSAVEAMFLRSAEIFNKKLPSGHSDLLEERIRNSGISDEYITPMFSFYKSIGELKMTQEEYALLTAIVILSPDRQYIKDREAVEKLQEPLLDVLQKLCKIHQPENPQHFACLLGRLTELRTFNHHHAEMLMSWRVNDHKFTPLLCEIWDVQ
row,Structure (SMILES),"activity change, negative = inhibition"
1,C=CC(=O)OCC(C)O (stereo not drawn),-16.4% [at 81.1 µM]
2,CCO[C@H]1O[C@@H]2OC3(C)CC[C@H]4[C@H](C)CC[C@@H]([C@H]1C)[C@@]24OO3,-1.18%
3,C[C@H]1CNCCc2ccc(Cl)cc21,-10.7%
4,COCC(C)N(C(=O)CCl)c1c(C)csc1C (stereo not drawn),-9.28%
5,O=[Se]=O,1.51%
6,C=CCN1CC[C@]23c4c5ccc(O)c4O[C@H]2C(=O)CC[C@@]3(O)[C@H]1C5,7.99%
